Experimental data: PubChem BioAssay AID1347043 (National Center for Advancing Translational Sciences (NCATS), 2019)
Hit rate of the full screen: of about 76,000 compounds, about 1,900 (2.5%) were called active. Not shown: some 5% with an inconclusive outcome. Shown is part of a subset that was picked to be rich in actives. Unmarked numbers belong to inactive results. The call rests on the fitted dose curve; in most records, active means well fitted inhibition curve with a large enough effect; inconclusive means small, poorly fitted or top-dose-only effect; inactive means flat fitted curve, though single readings scatter.

Biological target: Luciferin 4-monooxygenase (Photinus pyralis) (UniProt P08659)
Sequence (P08659 whole entry, looked up): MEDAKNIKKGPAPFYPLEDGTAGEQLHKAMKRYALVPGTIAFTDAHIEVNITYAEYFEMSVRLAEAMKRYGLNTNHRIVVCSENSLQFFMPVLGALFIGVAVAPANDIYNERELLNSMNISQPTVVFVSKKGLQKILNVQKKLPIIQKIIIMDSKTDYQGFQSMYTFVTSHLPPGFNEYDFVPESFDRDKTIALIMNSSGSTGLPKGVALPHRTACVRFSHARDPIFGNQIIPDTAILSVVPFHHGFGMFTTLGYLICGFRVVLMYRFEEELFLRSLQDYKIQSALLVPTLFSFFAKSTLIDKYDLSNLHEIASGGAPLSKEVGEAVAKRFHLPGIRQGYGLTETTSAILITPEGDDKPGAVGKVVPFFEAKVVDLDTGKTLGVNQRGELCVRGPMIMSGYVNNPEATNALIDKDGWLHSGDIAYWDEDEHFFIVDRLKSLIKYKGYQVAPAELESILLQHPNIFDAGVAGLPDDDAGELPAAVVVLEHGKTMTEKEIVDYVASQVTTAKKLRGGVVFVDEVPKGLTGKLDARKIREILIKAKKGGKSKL
Test: Firefly luciferase inhibition profiling of diverse chemical library using quantitative high-throughput screening; further: nearly all actives have a fitted effect of over 65% in size
Conditions: purified P. pyralis luciferase, luminescence, biochemical; series mostly up to 115 µM; activity change, negative = inhibition: at the top concentration
Outline: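 Luminescence read by CCD imager after adding enzyme (10nM final) to wells holding compound, titrated in qHTS. Substrates 10uM each D-luciferin and ATP; buffer 50mM Tris acetate pH 7.5, 10mM Mg acetate, Tween-20, BSA.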
On the % scale 0 is the no-effect control and ±100 the full control effect; potency means the concentration at half of the fitted maximal effect.

Row | SMILES | activity change, negative = inhibition | Potency
1 | COc1ccc(-c2ncc3c(n2)OCCN(Cc2ccccc2)C3=O)cn1 |  | 15.8 µM (active)
2 | Cc1ccc(C(=O)NC2CCN(c3cc(-c4cccs4)[nH]n3)C2)cc1 (centres undefined) | -4.28% | 
3 | Cn1cnnc1CC1CCN(c2nnnn2-c2ccccc2)CC1 | 1.99% | 
4 | COc1ccc(-c2noc([C@@H]3CCCN3C(=O)CCCc3ccccc3)n2)cc1OC | -2.67% | 
5 | CCOc1ccc(Nc2ncncc2-c2nc(-c3ccccc3)no2)cc1 | 5.94% | 
6 | COCCc1noc(CC2CCOC3(CCN(C(=O)C4CCCC4)CC3)C2)n1 (centres undefined) | 6% | 
7 | CCN(CC)CC[C@H]1CN(C(=O)c2ccc(N(C)C)cc2)CC[C@H]1CC(=O)O | -2.45% [at 172 µM] | 
8 | Cc1cccn2c(CC(=O)NCC3CCN(c4cnn(C)c(=O)c4)C3)cnc12 (centres undefined) | 10.5% | 
9 | Cc1cn2nc(C(=O)N3CCC(NC(=O)c4ccc(C#N)cc4)CC3)cc2c(=O)[nH]1 | 5.34% | 
10 | COc1ccc(C(=O)NCc2nnc3ccc(-c4ccc(C)cc4)nn23)cc1F | 4% | 
11 | CN(C)c1ccc(NC(=O)COc2ccc(-c3nnc4n3CCCC4)cc2)cc1 | 1.38% | 
12 | COc1ccc(Nc2nc(-c3cccc(OC)c3OC)no2)cc1 |  | 22.4 µM (active)
13 | COc1ccnc(CN2CCN(C)C3(CCC(=O)N(C)CC3)C2)c1OC (centres undefined) | -0.911% | 
14 | COc1ccccc1C(=O)NCc1ccnc2[nH]ccc12 | -9.82% [at 172 µM] | 
15 | COCc1nc(C2CC(NC(=O)c3cc(-c4ccsc4)n[nH]3)C2)cc(=O)[nH]1 (centres undefined) |  | 28.2 µM (active)
16 | CCN1CCN(c2ccc(C(=O)NCCCn3ccnc3C(C)C)cn2)CC1 | 0.497% | 
17 | CC(=O)N1CCc2ccc(C(=O)N3CCCCCC3)cc21 | -12.8% | 
18 | Cc1cccc(CN2CCc3nc(C(=O)Nc4ccc(Cl)cc4)oc3CC2)c1 | 0.619% [at 172 µM] | 
19 | O=[N+]([O-])c1cccc(-c2noc([C@@H]3C[C@@H](O)CN3Cc3cccc(OC(F)(F)F)c3)n2)c1 | -19.4% | 
20 | CC(C)NC(=O)N1Cc2[nH]cnc2C[C@H]1c1nc(-c2ccc(Cl)cc2)no1 | -14.5% [at 172 µM] | 
21 | C[S+](=O)([O-])CCn1ncc2cc(OCc3cccc(-c4ccccc4)c3)ccc21 |  | 14.1 µM (active)
22 | CN(C)C(=O)CC(O)c1cc2n(n1)CCN(C(=O)Cc1ccsc1)C2 (centres undefined) | 0.804% | 
23 | O=[N+]([O-])c1cccc(-c2noc([C@@H]3C[C@@H](O)CN3Cc3cccnc3)n2)c1 | -6.11% [at 172 µM] | 
24 | COCCn1c(CO)nnc1C1CC(NC(=O)c2sc(C)nc2C)C1 (centres undefined) | -3.21% | 
25 | COc1cccc(C(=O)N2CCC(C(NC(=O)c3ccccc3C)C(=O)NCC(C)C)CC2)c1 (centres undefined) | -5.87% | 
26 | CC(C)C(=O)N1CCCC(c2nc(-c3ccccc3)no2)CCNC(=O)CC1 (centres undefined) | -3.93% | 

Row | SMILES | activity change, negative = inhibition | Potency
27 | O=C(Nc1ccc(Cl)cc1)c1nc2c(o1)CCN(Cc1ccsc1)CC2 |  | 17.8 µM (active)
28 | CN(c1ccccc1)c1cc(=O)c2ccnc(Nc3cccc([S+](C)(=O)[O-])c3)c2o1 | -11.7% [at 172 µM] | 
29 | O=C(CCc1ccccc1)NCCn1cccc1-c1nc(-c2ccc3c(c2)OCO3)no1 |  | 50.1 µM (active)
30 | Cc1nn(-c2ccc(C(C)(C)C)cc2)c(C)c1[C@@H]1C=C[C@@H](NC(=O)c2ccco2)C1 |  | 14.1 µM (active)
31 | O=C(NC1CCCN(c2cc(-c3ccc(Cl)cc3)[nH]n2)C1)c1ccncc1 (centres undefined) |  | 12.6 µM (active)
32 | O=C1NCCCCCCN(Cc2ccc3c(c2)CCO3)[C@H]2CCC[C@@H]12 | -5.58% | 
33 | Cc1cccc(CN2C[C@@H]3C(=O)N(Cc4ccc5c(c4)OCO5)C(=O)[C@@H]3C2)c1 | 6.64% | 
34 | COc1ccc(S(=O)(=O)N2CCc3c(C(=O)NCc4ccncc4)cccc32)cc1 | -14.8% | 
35 | COc1cncc(-c2cccc(COc3ccc4c(cnn4CC[S+](C)(=O)[O-])c3)c2)c1 | -40% [at 172 µM] | 
36 | COc1ccc(C(=O)N2CCC(N3CC(OC)C34CCOCC4)CC2)c(OC)c1 (centres undefined) | 2.6% | 
37 | C=CCC1(OC)CCN(C(=O)c2cnn3cc(CN(CC)CC)cnc23)CC1 | -1.51% | 
38 | CC(C)(C)c1ccnc(N[C@H]2CO[C@H]3[C@@H]2OC[C@@H]3NC(=O)CC2(CC(=O)O)CCCC2)n1 | -12.5% | 
39 | CC(C)CN1CCN(C2CCOC3(CCN(C(=O)C4CCCC4)CC3)C2)CC1 (centres undefined) | -1.21% | 
40 | CN(Cc1ccccc1)C(=O)C[C@@H]1CCNC[C@@H]1Cc1cc(-c2ccc(C(C)(C)C)cc2)on1 | -4.72% | 
41 | CCNC(=O)C1C(c2cccc(NC(=O)c3ccc(OC)cc3)c2)OC(=O)N1Cc1ccc(C)cc1 (centres undefined) |  | 11.2 µM (active)
42 | O=C(NCCC1CCN(C(=O)Nc2cc(F)ccc2F)CC1)c1cc(F)ccc1F | -11.4% | 
43 | Cc1cc(C)cc(C(=O)NC2CCN(c3cc(-c4cccs4)[nH]n3)C2)c1 (centres undefined) | 9.15% | 
44 | Cc1nn(CCC#N)c(C)c1[C@@H]1C=C[C@@H](NS(=O)(=O)c2ccccc2)C1 | 7.12% [at 172 µM] | 
45 | C[C@H]1CN(C(=O)Nc2ccc(F)cc2)C[C@@H]1c1nc(-c2ccccc2)no1 | -3.1% | 
46 | CN(c1ccccc1)c1cc(=O)c2ccnc(-c3ccc(CO)cc3)c2o1 | -21.1% [at 172 µM] | 
47 | Cc1ccc(CN2CCc3nc(C)nc(-c4ccc(O)cc4)c3C2)cc1 | -1.5% | 
48 | O=C(C1CC1)N1CCCC(c2noc(COc3ccccc3F)n2)C1 (centres undefined) |  | 35.5 µM (active)
49 | O=C(Nc1cccnc1)O[C@H]1COCCN(c2nc3ccccc3s2)C1 | -17.1% [at 172 µM] | 
50 | COc1ccc(-c2nccc3c(=O)cc(N(C)c4ccccc4)oc23)cn1 | -12.8% [at 172 µM] | 
51 | Cc1nn2c(c1-c1ccccc1C(C)C)N(C(=O)c1cccc(C#N)c1)CCC2 | 5.18% [at 172 µM] | 
52 | COc1cccc(C(O)c2nc(C(=O)Nc3ccccc3)c(C)o2)c1 (centres undefined) | 9.73% [at 172 µM] | 

Row | SMILES | activity change, negative = inhibition | Potency
53 | CCCS(=O)(=O)N1CCCC(Cn2c(C)nc3cccnc32)C1 (centres undefined) | 1.14% | 
54 | Cc1nn(-c2ccc(C(C)C)cc2)c(C)c1[C@@H]1C=C[C@@H](NC(=S)NCC(C)C)C1 |  | 7.08 µM (active)
55 | Cc1noc(CC2CCOC3(CCN(C(=O)c4ccc(C#N)cc4)CC3)C2)n1 (centres undefined) | -10.8% | 
56 | COc1ccc(C)cc1NC(=O)Nc1cccc(-c2ccc(N3CCCCC3)nn2)c1 |  | 0.282 µM (active)
57 | Cc1cccc(C(=O)N2CCCC(C(=O)N3CCN(c4ccccn4)CC3)CCNC(=O)CC2)c1 (centres undefined) | 7.1% | 
58 | COc1ccc(NC(=O)c2ccc(CN3C(=O)NC4(CCOCC4)C3=O)cc2)c(OC)c1 | -23.3% | 
59 | O=C1NC2(CCN(Cc3ccccc3)C2)OCc2ccccc21 (centres undefined) | -7.17% [at 172 µM] | 
60 | Cc1cccc2c(C3CCN(S(=O)(=O)c4cc(Cl)cc(Cl)c4)CC3)c[nH]c12 | 2.81% | 
61 | COCCOCC(=O)N1CCCC(c2nc(-c3ccccc3)no2)CCNC(=O)CC1 (centres undefined) | 3.55% | 
62 | Cc1ncoc1C(=O)N1CCCn2ccnc2C1c1ccccc1 (centres undefined) | -3.94% | 
63 | COc1cc(=O)n2c(c1C(=O)Nc1cc(C)ccc1C)CCCC2 | -5.74% | 
64 | Cc1cc(C)cc(C(=O)Nc2ccc3c(N4CCCC4)ncnc3c2)c1 | -3.04% | 
65 | NC(=O)c1cccc(-c2ncc3c(n2)OCCN(c2cccc(C(F)(F)F)c2)C3=O)c1 | -1.05% [at 172 µM] | 
66 | COc1ncccc1-c1cc(-c2cn[nH]c2)c2cncn2c1 | 10% [at 230 µM] | 
67 | Cc1ccc(NC(=O)Nc2ccc(C)n(CC(=O)NCCN3CCCC3)c2=O)cc1 |  | 14.1 µM (active)
68 | CCC(C)NC(=O)Cc1csc2nc(C)c(-c3cc(C)n(-c4ccc(C(C)C)cc4)n3)c(=O)n12 (centres undefined) | -9.06% | 
69 | N#Cc1ccc(O[C@@H]2COCC[C@H]2NC(=O)CCCn2cccn2)cc1 | 0.744% | 
70 | Cc1ccc(C(=O)Nc2ccc3ncnc(N4CCCCC4)c3c2)s1 | -15% | 
71 | O=C(NCc1ccnc2[nH]ccc12)c1ccccn1 |  | 28.2 µM (active)
72 | Cc1cnc(CCNC(=O)c2ccco2)n1C1CCC1 | -14.4% | 
73 | c1cc(-c2nc3ccncc3[nH]2)ccn1 | -13.8% [at 230 µM] | 
74 | O=C1CN(Cc2ccc(-c3ccccc3)cc2)CCN1c1cc(Cl)ncn1 | -11.2% | 
75 | CN1c2cc(C(=O)Nc3ccccc3)ccc2C(=O)N2CCCCCC21 (centres undefined) |  | 6.31 µM (active)
76 | CN(CCNC(=O)CCc1cc2ccccc2[nH]c1=O)C1CCCCC1 | -3.21% | 
77 | CCc1noc(-c2cccn3c(CNC(=O)c4ccncc4)nnc23)n1 | 0% | 
78 | CC(C)COc1cc(=O)n2c(c1C(=O)NCCCN1CCOCC1)CCCCC2 | -4.23% | 

Row | SMILES | activity change, negative = inhibition | Potency
79 | Cc1cccnc1C(=O)N[C@@H]1CN(c2ncccn2)C[C@H]1CO | -4.45% | 
80 | Cc1ccc(-c2nc(C(=O)N(C)Cc3ccccc3)no2)cc1 |  | 10 µM (active)
81 | COC(=O)[C@@H]1Cc2c([nH]c3ccccc23)[C@H]2C[C@@H](NCCN3CCOCC3)C[C@@H](c3ccccc3)N21 | -24.5% | 
82 | COc1ccccc1-c1cc(-c2cn[nH]c2)c2cncn2c1 | -6.95% [at 230 µM] | 
83 | O=C(NCc1ccccn1)C1CN(S(=O)(=O)c2cccs2)CC12CCCCC2 (centres undefined) | -9.22% | 
84 | Fc1ccc(CNC[C@H]2Cn3c(-c4ccc5c(c4)OCCO5)cnc3CO2)cc1 | -14.7% [at 172 µM] | 
85 | O=C(Nc1ccccc1)N1CCN2C(=O)N(Cc3ccc(F)cc3)C[C@H]2C1 |  | 50.1 µM (active)
86 | COc1cc(-c2noc(-c3nc(-c4ccc5c(c4)OCO5)no3)n2)cc(OC)c1OC | 4.62% | 
87 | O=C(NCC1CC1)c1nc2c(o1)CCN(CCc1ccccc1)CC2 | -18.4% [at 172 µM] | 
88 | O=C(CCC1CCCC1)N1CCC2(CC1)CC(O)CCO2 (centres undefined) | -9.08% | 
89 | COc1ccc(CN2C[C@H]3CN(Cc4ccc(NC(C)=O)cc4)CCN3C2=O)cc1 | 1.05% [at 172 µM] | 
90 | O=C(NCC1CC1)c1nc2c(o1)CCN(Cc1cccc(F)c1F)CC2 | 11.9% [at 172 µM] | 
91 | CCC(CC)N1CCN(C(=O)c2ccc3c(c2)N(S(C)(=O)=O)CC3)CC1 |  | 35.5 µM (active)
92 | NC(=O)c1cccc(-c2ncc3c(n2)OCCN(Cc2ccccc2)C3=O)c1 | -12.7% [at 172 µM] | 
93 | C[S+](=O)([O-])c1cccc(-c2ncc3c(n2)OCCN(Cc2ccc(F)cc2F)C3=O)c1 | -3.96% | 
94 | Cc1noc(-c2cccn3c(CNC(=O)c4ccco4)nnc23)n1 | -1.64% | 
95 | CCNC(=O)N1CCCC1c1noc(CCC(=O)NCC2CC2)n1 (centres undefined) | 2.84% | 
96 | CC(C)NC(=O)N1CCN2C(=O)N(Cc3ccc(F)cc3)C[C@H]2C1 | -4.21% [at 172 µM] | 
97 | Cc1ccc(-c2nc(C(=O)N3CCN(c4ccccn4)CC3)no2)cc1 |  | 14.1 µM (active)
98 | COc1ccc(-c2cc(N3CCC(NC(=O)c4cccc(C)c4)CC3)n[nH]2)cc1 | 4.47% | 
99 | COc1ccc(CC(=O)NC2CCCc3c2[nH]c2ccccc32)cc1 (centres undefined) | -7.29% | 
100 | COc1ccccc1N1CCN(C(=O)Cn2c(N3CCc4ccccc4C3)nc(C)cc2=O)CC1 | -0.638% | 
101 | O=C(NCCc1ccccc1)c1ccc2c(c1)OCCN(CCC(F)(F)F)C2 |  | 39.8 µM (active)
102 | Cc1nn(Cc2ccccc2)c(C)c1[C@@H]1C=C[C@@H](NC(=O)NC(C)C)C1 | 1.19% [at 172 µM] | 
103 | COc1cc(F)ccc1-c1ccc(COc2ccc3c(cnn3CCC(=O)O)c2)cc1 |  | 44.7 µM (active)
104 | Cn1cnc(S(=O)(=O)N2CCC(N(C(=O)C3CC3)C3CCOCC3)CC2)c1 | 10.9% | 
